“And” between values parts separate entries of the source, which are not always exact repeats. Identical values can stand only once. The campaign covered roughly 5,500 compounds. About 2,000 (36%) were called active. Roughly 18% stayed inconclusive and do not appear here. No stated cut-off is given here; in the data, active means normalized growth mostly below about 0.91 (no sharp cut-off); inconclusive means no clear call, values can overlap the other calls; inactive means mostly above about 0.92. Some of the results follow.
Experiment: chemical genetic growth profiling, strain panel (AID 1159580);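 further: tested at 20 µM; growth read once vehicle control cultures reached saturation at 30 °C; 1 = growth at the plate median or of vehicle wells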
Settings: S. cerevisiae deletion strains, growth OD

Measured: normalized growth

O=c1[nH]cnc2c1ncn2C1O[C@H](CO)[C@@H](O)[C@H]1O (stereo partly drawn)
inactive: locus YAL013W, strain DEP1, stronger effect = lower value 1.01 | locus YAL021C, strain ccr4, stronger effect = lower value 0.989 | locus YAL026C, strain drs2, stronger effect = lower value 1 | locus YAL030W, strain snc1, stronger effect = lower value 0.989 | locus YBL061C, strain skt5, stronger effect = lower value 0.995 | locus YBR009C, strain hhf1, stronger effect = lower value 1.02 | locus YBR021W, strain FUR4, stronger effect = lower value 1 | locus YBR023C, strain chs3, stronger effect = lower value 0.998 | locus YBR171W, strain sec66, stronger effect = lower value 0.978 | locus YBR229C, strain ROT2, stronger effect = lower value 1 | locus YBR231C, strain swc5, stronger effect = lower value 0.974 | locus YBR279W, strain paf1, stronger effect = lower value 0.986 | locus YCL011C, strain gbp2, stronger effect = lower value 1 | locus YCL016C, strain dcc1, stronger effect = lower value 1 | locus YCL029C, strain bik1, stronger effect = lower value 1.03 | locus YCL069W, strain vba3, stronger effect = lower value 0.995 | locus YCR088W, strain abp1, stronger effect = lower value 0.981 | locus YDL005C, strain med2, stronger effect = lower value 0.987 | locus YDL035C, strain GPR1, stronger effect = lower value 1.01 | locus YDL040C, strain nat1, stronger effect = lower value 0.986 | locus YDL074C, strain BRE1, stronger effect = lower value 1.01 | locus YDL101C, strain DUN1, stronger effect = lower value 1.01 | locus YDL134C, strain PPH21, stronger effect = lower value 1 | locus YDL185W, strain tfp1, stronger effect = lower value 1.04 | locus YDL192W, strain arf1, stronger effect = lower value 1.05 | locus YDR001C, strain nth1, stronger effect = lower value 0.986 | locus YDR069C, strain doa4, stronger effect = lower value 0.975 | locus YDR101C, strain arx1, stronger effect = lower value 1.05 | locus YDR137W, strain rgp1, stronger effect = lower value 1.01 | locus YDR159W, strain sac3, stronger effect = lower value 0.968 | locus YDR162C, strain NBP2, stronger effect = lower value 1.01 | locus YDR195W, strain ref2 0.958 | locus YDR297W, strain sur2, stronger effect = lower value 0.993 | locus YDR318W, strain mcm21, stronger effect = lower value 1.01 | locus YDR334W, strain swr1, stronger effect = lower value 0.974 | locus YDR335W, strain msn5, stronger effect = lower value 0.997 | locus YDR388W, stronger effect = lower value 1.03 | locus YDR392W, strain spt3, stronger effect = lower value 0.907 | locus YDR502C, strain sam2, stronger effect = lower value 1.02 | locus YEL003W, strain gim4, stronger effect = lower value 0.991 | locus YEL037C, strain rad23, stronger effect = lower value 0.987 | locus YEL061C, strain CIN8 (second series), stronger effect = lower value 0.989 | locus YEL061C, strain CIN8, stronger effect = lower value 1 | locus YER015W, strain faa2, stronger effect = lower value 0.982 | locus YER016W, strain bim1, stronger effect = lower value 0.989 | locus YER110C, stronger effect = lower value 1.03 | locus YER111C, strain swi4, stronger effect = lower value 0.996 | locus YER155C, strain BEM2 (second series), stronger effect = lower value 0.939 | locus YER155C, strain BEM2, stronger effect = lower value 1.01 | locus YER167W, strain BCK2, stronger effect = lower value 1 | locus YFR010W, strain ubp6, stronger effect = lower value 0.983 | locus YGL078C, strain dbp3, stronger effect = lower value 1.02 | locus YGL086W, strain mad1, stronger effect = lower value 1.01 | locus YGL167C, strain pmr1, stronger effect = lower value 0.978 | locus YGL173C, strain kem1, stronger effect = lower value 0.988 | locus YGL227W, strain vid30, stronger effect = lower value 0.98 | locus YGL240W, strain doc1, stronger effect = lower value 1 | locus YGL248W, strain PDE1, stronger effect = lower value 1.01 | locus YGL253W, strain hxk2, stronger effect = lower value 0.988 | locus YGR135W, strain pre9, stronger effect = lower value 0.998 | locus YGR252W, strain gcn5, stronger effect = lower value 0.981 | locus YHR013C, strain ard1, stronger effect = lower value 0.969 | locus YHR027C, strain rpn1, stronger effect = lower value 0.997 | locus YHR030C, strain SLT2, stronger effect = lower value 1 and 0.966 | locus YHR079C, strain IRE1 (second series), stronger effect = lower value 1.03 | locus YHR079C, strain IRE1, stronger effect = lower value 0.978 | locus YHR094C, strain hxt1, stronger effect = lower value 1.02 | locus YHR129C, strain ARP1, stronger effect = lower value 1 | locus YHR142W, strain chs7, stronger effect = lower value 1.02 | locus YHR200W, strain rpn10, stronger effect = lower value 1.03 | locus YIL066C, strain RNR3, stronger effect = lower value 1.01 | locus YIL073C, strain SPO22, stronger effect = lower value 1.12 | locus YIL125W, strain kgd1, stronger effect = lower value 1.02 | locus YIR030C, strain dcg1, stronger effect = lower value 1.04 | locus YJL092W, strain hpr5, stronger effect = lower value 0.998 | locus YJL095W, strain BCK1 (second series), stronger effect = lower value 0.987 | locus YJL095W, strain BCK1, stronger effect = lower value 1.02 and 0.981 | locus YJL115W, strain asf1, stronger effect = lower value 0.987 | locus YJL129C, strain trk1, stronger effect = lower value 0.994 | locus YJL134W, strain LCB3, stronger effect = lower value 1 | locus YJL154C, strain vps35, stronger effect = lower value 0.982 | locus YJL164C, strain tpk1, stronger effect = lower value 1.02 | locus YJL166W, strain qcr8, stronger effect = lower value 1.01 | locus YJL168C, strain set2, stronger effect = lower value 1.01 | locus YJL187C, strain SWE1 (second series), stronger effect = lower value 1 | locus YJL187C, strain SWE1, stronger effect = lower value 0.991 | locus YJR043C, strain POL32, stronger effect = lower value 1.01 | locus YJR066W, strain TOR1, stronger effect = lower value 0.925

Reference: PubChem BioAssay AID1159580 (chemical genetic matrix, 2015)
